Assay results from paper PMC4336329 (PLoS ONE, 2015).
Hit rate of the full screen: of about 310,000 compounds, about 14,000 (4.5%) showed an effect of 50% or more. The effect is printed as a negative number. The full list was thinned out, with strong results kept by preference.

Biological target: human ether-à-go-go-related gene (hERG) potassium channel (human, UniProt Q12809)
Test: primary screen, population patch clamp on CHO cells stably expressing hERG; higher = less effect of the substance
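Further: peak tail current of the secondary pulse compared with the same well before compound.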

Chain of human ether-à-go-go-related gene (hERG) potassium channel (Q12809 whole entry, looked up): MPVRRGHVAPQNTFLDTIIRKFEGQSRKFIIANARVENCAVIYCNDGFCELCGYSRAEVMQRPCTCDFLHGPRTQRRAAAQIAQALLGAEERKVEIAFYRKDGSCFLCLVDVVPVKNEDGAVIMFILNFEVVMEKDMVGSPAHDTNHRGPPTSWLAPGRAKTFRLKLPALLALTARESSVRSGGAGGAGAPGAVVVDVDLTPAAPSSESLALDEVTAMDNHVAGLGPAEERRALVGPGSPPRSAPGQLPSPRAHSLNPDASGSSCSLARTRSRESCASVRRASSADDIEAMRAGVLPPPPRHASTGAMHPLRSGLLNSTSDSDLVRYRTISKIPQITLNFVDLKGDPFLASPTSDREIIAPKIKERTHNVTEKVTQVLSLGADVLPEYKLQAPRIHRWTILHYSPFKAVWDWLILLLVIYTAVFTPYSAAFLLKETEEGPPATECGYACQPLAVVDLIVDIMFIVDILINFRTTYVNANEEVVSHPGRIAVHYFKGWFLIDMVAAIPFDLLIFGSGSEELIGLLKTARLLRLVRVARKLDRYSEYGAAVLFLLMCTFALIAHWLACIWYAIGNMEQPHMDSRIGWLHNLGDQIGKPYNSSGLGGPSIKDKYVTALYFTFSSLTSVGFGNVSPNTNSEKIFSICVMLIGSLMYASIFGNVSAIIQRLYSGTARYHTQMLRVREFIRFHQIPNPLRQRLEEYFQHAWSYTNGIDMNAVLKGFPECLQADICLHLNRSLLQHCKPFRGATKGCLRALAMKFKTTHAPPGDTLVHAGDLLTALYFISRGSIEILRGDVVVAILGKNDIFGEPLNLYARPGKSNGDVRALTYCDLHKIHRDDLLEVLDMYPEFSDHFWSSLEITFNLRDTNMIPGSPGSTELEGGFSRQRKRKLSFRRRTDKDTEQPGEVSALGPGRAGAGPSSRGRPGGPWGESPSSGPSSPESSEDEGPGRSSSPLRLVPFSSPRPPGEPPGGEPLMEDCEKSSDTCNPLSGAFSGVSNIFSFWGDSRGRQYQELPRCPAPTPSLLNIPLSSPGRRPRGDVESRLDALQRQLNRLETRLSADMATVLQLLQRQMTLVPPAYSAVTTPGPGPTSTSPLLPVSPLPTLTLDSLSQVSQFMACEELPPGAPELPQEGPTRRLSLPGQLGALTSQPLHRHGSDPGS

Row | Structure (SMILES) | hERG current change (%, negative = inhibition) at 10uM [%]
1 | O=c1c2ccccc2nc(/C=C/c2ccc(Br)cc2)n1CCCO | 0.999
2 | CCOc1ccc(C2Nc3ccccc3NC3=C2C(=O)CC(C)(C)C3)cc1OC (stereo not drawn) | 15.6
3 | Cc1cc(C)cc(NC(=O)CCCn2nc(C)c3c(C)n(-c4ccccc4)nc3c2=O)c1 | -4.07
4 | Cc1cc(Br)ccc1SCC(=O)OCC(=O)N1CCN(C(=O)c2ccco2)CC1 | -66.8
5 | CCOC(=O)CN1N=C(c2ccc(C)cc2)CCC1=O | -47.2
6 | COc1ccc(N2CCN(CCCNC(=O)c3ccc(CS(=O)(=O)c4ccc(OC)cc4)o3)CC2)cc1 | -68.9
7 | COc1ccc(C/C(C)=N/NC(=O)c2cc(C)oc2C)cc1 | 4.56
8 | CCN(CC)CCSc1nnc2c3ccccc3n(CCc3ccccc3)c2n1 | -75.3
9 | COc1ccc(Oc2ncnc3sccc23)cc1 | 1.8
10 | COc1ccc(Oc2coc3c(CN(C)C)c(O)ccc3c2=O)cc1 | 17.7
11 | CC(=O)c1ccc(NC(=O)C2CCCN2S(=O)(=O)c2ccc(F)cc2)cc1 (stereo not drawn) | -16.6
12 | Cc1cc(C)cc(N(CCC(=O)Nc2nnc(C3CC3)s2)S(=O)(=O)c2ccc(Cl)cc2)c1 | 4.63
13 | CC(C)(C)OC(=O)N1CCC(NC(=O)c2nc[nH]c2C(=O)NC2CCN(C(=O)OC(C)(C)C)CC2)CC1 | -31.5
14 | COc1cccc(CN(C)C(=O)c2ccccc2Sc2ccccc2C#N)c1 | -13.4
15 | COc1cc2c(cc1OC)C(c1ccccc1Cl)N(C)CC2 (stereo not drawn) | 1.73
16 | COc1ccc(CC2(CO)CCN(Cc3cccc(OC)c3OC)CC2)cc1 | -60.5
17 | Cc1cc(NC(=O)CSc2nc(=O)n(CCN(C)C)c3c2CCCC3)no1 | -6.91
18 | O=C(c1cccc(F)c1)N1CCN(S(=O)(=O)c2ccccc2)CC1 | 0.349
19 | CCS(=O)(=O)N1CCC(N2CCN(c3ccccc3)CC2)CC1 | -10.9
20 | Cc1ccc(S(=O)(=O)N(Cc2cccc(Cl)c2)C(=O)N2CCN(C)CC2)cc1 | 9.85
21 | Cc1cccc(-c2sc(Nc3ccccc3)n[n+]2-c2ccccc2)c1.[Cl-] | -72
22 | COc1cc(O)c(C(CCN2CCOCC2)c2ccc(N(C)C)cc2)c(OC)c1 (stereo not drawn) | 7.96
23 | O=C(NCc1ccccc1Cl)c1ccc2c(=O)n(CCCN3CCCC3=O)c(=S)[nH]c2c1 | -8.83

Row | Structure (SMILES) | hERG current change (%, negative = inhibition) at 10uM [%]
24 | Cc1cc2nc(CO)[nH]c2cc1C | 14.9
25 | CCCCN1C(=O)C(=O)N(CC(=O)Nc2sc(CC)cc2C(=O)OCC)C1=O | -10
26 | Cc1ccc(NC(=O)CSc2ccc(-c3ccco3)nn2)cc1 | -7.67
27 | CC(C)(C)S(=O)(=O)c1nc2ccccc2s1 | 6.74
28 | CCOC(=O)CC(=O)c1cc(OC)c(OC)c(OC)c1 | -3.44
29 | N#CCCN(CC(=O)O)S(=O)(=O)c1ccccc1 | 5.74
30 | CC(=O)Nc1ccc(OCC(O)CN2CCCCC2C)cc1.Cl (stereo not drawn) | 3.85
31 | Cc1ccc(-n2nc(C)c3c(C)c(CCC(=O)NCc4ccccc4)c(C)nc32)cc1 | 10.5
32 | CCCCOc1ccccc1C(=O)NNC(=S)NC(=O)c1ccccc1[N+](=O)[O-] | 3.48
33 | COCCn1c(=S)[nH]c2cc(C(=O)N(CCO)Cc3ccccc3)ccc2c1=O | 4.32
34 | CN(C)c1ccc(N/C=C/C(=O)c2ccco2)cc1 | 4.67
35 | O=C(NNC(=S)NCc1ccc(Cl)cc1)c1ccc2c(c1)OCO2 | 6.73
36 | COc1ccccc1C1CCN(Cc2ccccc2)CC1 | -34.5
37 | Cc1cccc(OCC(O)CN2C(C)(C)CC(O)CC2(C)C)c1C (stereo not drawn) | -51.3
38 | COc1ccc(CN2CCCC(C(=O)c3ccc(SC)cc3)C2)cc1Cn1cccn1 (stereo not drawn) | -80.3
39 | COc1ccc2[nH]cc(CCNC(=O)Cc3ccc(Cl)cc3)c2c1 | 2.05
40 | O=C(CCCN1C(=O)c2ccccc2C1=O)Nc1cccnc1 | -2.46
41 | O=C(c1ccco1)N1CCN(c2c([N+](=O)[O-])nn(-c3ccc(Cl)cc3)[n+]2[O-])CC1 | -57.2
42 | CC1=Nc2ccccc2N=C(NC(=O)/C=C/C(=O)O)C1c1ccccc1 (stereo not drawn) | 2.53
43 | CC(C(=O)NCC(=O)Nc1ccc(F)c(F)c1F)N1CCN(Cc2ccc(C#N)cc2)CC1 (stereo not drawn) | -61
44 | COc1ccc(-n2cc(CN3CCCC3)c(-c3cccc(F)c3)n2)cc1 | -57
45 | Oc1cccc(CCC2CCCCN2Cc2cn[nH]c2-c2ccc3c(c2)OCO3)c1 (stereo not drawn) | -66.2
46 | CC(C)CCc1noc(CN2CCC(C(=O)N3CCOCC3)CC2)n1 | -6.13

Row | Structure (SMILES) | hERG current change (%, negative = inhibition) at 10uM [%]
47 | CCC(C)(C)n1nnnc1C(C(C)C)N1CCN(C)CC1.Cl (stereo not drawn) | 6.63
48 | O=P(O)(O)CCP(=O)(c1ccccc1)c1ccccc1 | 9.46
49 | COc1ccccc1CNC(=O)c1cc(-c2ccncc2)nc2c(Cl)cccc12 | 10.5
50 | CCN(CC)S(=O)(=O)c1ccc(C(=O)OCC(=O)N2CCN(C(=O)c3ccco3)CC2)cc1 | -37.2
51 | NC(=O)c1ccc(SCC(=O)OCC(=O)N2CCN(C(=O)c3ccco3)CC2)c([N+](=O)[O-])c1 | 23.3
52 | Cc1ncc2c(c1OC(=O)c1ccccc1)COC(C)(C)OC2 | -6.46
53 | CC(=O)c1ccc(NC(=O)C(C)N2CCN(C/C=C/c3ccccc3)CC2)cc1 (stereo not drawn) | -71.4
54 | CCOC(=O)c1c(CN2CCCCC2)oc2ccc(OC)cc12.Cl | -58.4
55 | CC(C)c1nc(N2CCN(C(=O)c3ccco3)CC2)c(C#N)c2c1COC(C)(C)C2 | -71.5
56 | CC(NC(=O)C1=CC=CN2CCS(=O)(=O)N=C12)c1ccc(Cl)cc1Cl (stereo not drawn) | -57.9
57 | CC(C)NC(=O)C(=O)Nc1cc2c3c(c1)CCC(=O)N3CCC2 | 11.4
58 | O=C(Nc1ccc(Cl)cc1Cl)C1CCC(=O)N1Cc1ccccc1Cl (stereo not drawn) | -2.67
59 | COc1ccc(NC(=S)N2CCN(C/C=C/c3ccccc3)CC2)cc1 | -24.1
60 | CCc1ccc(N(C(C)=O)C2C=CS(=O)(=O)C2)cc1 (stereo not drawn) | -6.3
61 | O=[N+]([O-])c1cc(F)c(N2CCCCC2)cc1Br | -3.83
62 | Cc1csc(NC(=O)c2ccc3c(c2)OCO3)n1 | -0.0676
63 | CCC1CCCCN1CCNS(=O)(=O)c1ccc2c(c1)CCN2C(C)=O (stereo not drawn) | -1.09
64 | Cc1c(C)n2c(SCC(=O)NC3CCCCC3)nnc2[nH]c1=O | -8.13
65 | CCCN(CCC(=O)Nc1cc(OC)cc(OC)c1)CC1CC1.Cl | -12.1
66 | Cc1cc(-c2ccc(C)c(S(=O)(=O)NCCCN3CCN(c4ccccc4F)CC3)c2)on1 | 10.3
67 | Fc1ccc(-n2cc(CNCCc3ccncc3)c(-c3ccccc3Cl)n2)cc1 | -75.2
68 | CC(C)(C)c1ccc(COC(=O)CNC(=O)CNC(=O)Cc2ccccc2)cc1 | -6.93
69 | NC(=O)c1ccc(NC(=O)CSc2nnc(-c3cccnc3)n2Cc2ccco2)cc1 | 6.87

Row | Structure (SMILES) | hERG current change (%, negative = inhibition) at 10uM [%]
70 | COc1ccc(CN2CCN(C)CC2)cc1OCc1ccccc1 | -19
71 | COc1cc2c(c(OC)c1OC)-c1c(cc3c(c1O)OCO3)C[C@@H](C)[C@@H](C)C2 | 0.26
72 | COc1ccc(NC(=O)N(Cc2cc3cc(C)ccc3[nH]c2=O)CC2CCCO2)cc1 (stereo not drawn) | -25.2
73 | O=C(O)CCCCCCCCCCP(=O)(c1ccccc1)c1ccccc1 | -7.05
74 | CCNc1nc2c(c(=O)n(C)c(=O)n2C)n1Cc1ccc(Cl)cc1 | -7.07
75 | COc1cc(/C=C/C(=O)Nc2nnc(CC(C)C)s2)cc(OC)c1OC | -27.8
76 | COc1ccccc1C(=O)Nc1c2c(nn1-c1ccc(Cl)cc1)CS(=O)(=O)C2 | 9.63
77 | CC12CN(C(=O)c3ccccc3Br)CC(C)(CN(C(=O)c3ccccc3Br)C1)C2=O | -4.96
78 | COc1ccc(CCC(C)NCCc2ccc(Cl)cc2Cl)cc1 (stereo not drawn) | -71.8
79 | COc1ccc(COCC(O)CN2CCOCC2)cc1OC.Cl (stereo not drawn) | 20.8
80 | Cl.c1ccc(-c2nc(NCCCn3ccnc3)c3oc4ccccc4c3n2)cc1 | -4.89
81 | NC(=O)C1CCN(C2CC(=O)N(Cc3cccs3)C2=O)CC1 (stereo not drawn) | 0.931
82 | Cc1ccn2c(=O)nc(SCC(=O)N3CCN(c4ccccc4)CC3)nc2c1 | -28.6
83 | Cc1cc(C)cc(NC(=O)C2CCN(S(=O)(=O)c3ccc4c(c3)NC(=O)C(C)S4)CC2)c1 (stereo not drawn) | 8.79
84 | Cc1ccc(NC(=O)N2CCN(C/C=C/c3ccccc3)CC2)cc1 | -44.6
85 | CC(=O)CCn1cnc([N+](=O)[O-])n1 | 23
86 | COc1ccc(S(=O)(=O)N(CC(=O)NCc2cccnc2)c2ccc(C)cc2)cc1OC | -10
87 | COc1ccc(CN2CCN(c3ccccn3)CC2)c(OC)c1C.O=C([O-])C(=O)[O-] | -55.8
88 | COc1cc(/C=C/C(=O)OCC(=O)c2c(N)n(C)c(=O)n(C)c2=O)ccc1OC(F)F | 6.4
89 | COc1ccc(C(=O)C2CCCN(Cc3cnc(N4CCCC4)s3)C2)cc1OC (stereo not drawn) | -44
90 | CCc1ccc(NC(=O)Nc2ccc3c(c2)N(C)C(=O)CS3)cc1 | 7.64
